# Test results reported in PubChem BioAssay.
# Activity calls are given as the source filed them. Unless noted, no stated cut-off is given here; in the data, active means inhibition above about 80%; inactive means the rest.
# Columns and labels:
# [1] = LFS_MB_P medulloblastoma growth inhibition, cell-based, chromothripsis tumors, cisplatin or BGB combos (AID 1671449); conditions: LFS_MB_P medulloblastoma cells;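 further: cells exposed for 96 hours; 0% = vehicle DMSO and 100% = killing by high DMSO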
# [2] = HDN33 neuroblastoma growth inhibition, cell-based, chromothripsis tumors, cisplatin or BGB combos (AID 1671450); conditions: HDN33 neuroblastoma cells, stronger effect = higher value;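 further: cells exposed to compound for four days; 0% = vehicle DMSO and 100% = cell killing by high DMSO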
# [3] = ICB984 medulloblastoma cell growth inhibition, synergistic combos for chromothripsis tumors, cisplatin or BGB combos (AID 1671451; call rule not given here;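 further: cells exposed for 96 hours before readout; 0% = vehicle DMSO and 100% = killing by high DMSO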); conditions: ICB984 medulloblastoma cells, drug combinations, stronger effect = higher value
# [4] = LFS_MB_1R medulloblastoma cell growth inhibition, synergistic combos for chromothripsis tumors, cisplatin or BGB combos (AID 1671452); conditions: LFS_MB_1R medulloblastoma cells, stronger effect = higher value;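 further: cells exposed for 96 hours before readout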
# [5] = HTB85 osteosarcoma cell growth inhibition, synergistic combos for chromothripsis tumors, BGB or cisplatin IC20 combos (AID 1671453); conditions: HTB85 osteosarcoma cells, drug combinations, stronger effect = higher value;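 further: cells exposed for 96 hours before readout; 0% = vehicle DMSO and 100% = high DMSO killing control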
# [6] = CRL2098 osteosarcoma cell growth inhibition, synergistic combos for chromothripsis tumors, BGB or cisplatin IC20 combos (AID 1671454); conditions: CRL2098 osteosarcoma cells, drug combinations, stronger effect = higher value;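 further: cells exposed for 96 h before readout; 0% = vehicle DMSO and 100% = killing by high DMSO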
# [7] = HD-MB03 medulloblastoma cell growth inhibition, synergistic combos for chromothripsis tumors, BGB or cisplatin IC20 combos (AID 1671455; in the data active means inhibition above about 83%;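 further: 0% = vehicle DMSO and 100% = high DMSO as cytotoxic control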); conditions: HD-MB03 medulloblastoma cells, stronger effect = higher value
# [8] = UWB1.289 ovarian carcinoma cell growth inhibition, synergistic combos for chromothripsis tumors, BGB or cisplatin combos (AID 1671456); conditions: UWB1.289 ovarian carcinoma cells, stronger effect = higher value;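 further: cells exposed to compound for four days; 0% = vehicle DMSO and 100% = killing by high DMSO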
# [9] = LFS_MB_2R medulloblastoma cell growth inhibition, synergistic combos for chromothripsis tumors, cisplatin combos (AID 1671457); conditions: LFS_MB_2R medulloblastoma cells, stronger effect = higher value;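 further: cells exposed to compound for four days before readout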
# [10] = MDA-MB-436 breast carcinoma cell growth inhibition, synergistic combos for chromothripsis tumors, BGB or cisplatin combos (AID 1671458; call rule not given here;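 further: cells exposed for 96 hours; 0% = vehicle DMSO and 100% = killing by high DMSO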); conditions: MDA-MB-436 breast carcinoma growth inhibition, drug combinations, stronger effect = higher value
# [11] = UWB1.289_BRCA1 ovarian cancer growth, cell-based, BGB or cisplatin combinations (AID 1671459); conditions: UWB1.289 BRCA1 ovarian carcinoma, drug combinations, stronger effect = higher value
# [12] = human astrocyte viability loss, single and combined drugs, cytotoxicity control for chromothriptic childhood tumor combination screen, cell-based, BGB or cisplatin IC20 combos (AID 1671460); conditions: Human astrocytes, drug combinations, stronger effect = higher value;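 further: cells exposed to compounds for 96 hours before viability readout; 0% = vehicle and 100% = killing control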
# [13] = growth inhibition of BT084 medulloblastoma cells, cell-based, ICGC_MB145, cisplatin and BGB IC40 combos (AID 1671461); conditions: drug combinations, stronger effect = higher value;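 further: cells exposed to drugs for 96 hours; 0% = vehicle DMSO and 100% = high DMSO full killing control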
# [14] = growth inhibition of RCMB18 medulloblastoma cells, cell-based, cisplatin and BGB IC40 combos (AID 1671462); conditions: stronger effect = higher value;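 further: cells exposed to compound for four days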
# [15] = growth inhibition of CRL1545 osteosarcoma cells, cell-based, cisplatin and BGB IC20 combos (AID 1671464); conditions: stronger effect = higher value;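 further: cells exposed to compound for 96 hours before readout; 0% = vehicle DMSO and 100% = high DMSO killing control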
# [16] = measured here: combination with BGB IC40, at 0.05 µM
# [17] = measured here: with BGB IC20 combination, at 0.5 µM
# [18] = measured here: with cisplatin IC20 combination, at 0.5 µM
# [19] = measured here: combination with cisplatin, at 0.5 µM
# [20] = measured here: combination with cisplatin, at 5 µM
structure (smiles),measurement,setting,value
Cc1c(-c2cnccn2)ssc1=S,inhibition,"[1]; at 0.5 µM, stronger effect = higher value",-20.5% (inactive)
same,inhibition,"[1]; measured here: combination with BGB IC20, at 0.005 µM",-19.2%
same,inhibition,"[1]; measured here: combination with BGB IC40, at 0.005 µM",-19%
same,inhibition,[1]; [16],-17.6%
same,inhibition,"[1]; measured here: combination with cisplatin, at 0.5 µM, stronger effect = higher value",-32.1%
same,inhibition,"[1]; measured here: combination with cisplatin, at 5 µM, stronger effect = higher value",-10.5%
same,inhibition,"[2]; BGB combo, at 5 µM",-58.5%
same,inhibition,[2]; at 0.5 µM,-42% (inactive)
same,inhibition,"[2]; cisplatin combo, at 5 µM",-70%
same,inhibition,[2]; [17],-31.4%
same,inhibition,[2]; [18],-48.3%
same,inhibition,"[2]; single agent, at 5 µM",-46.9%
same,inhibition,"[3]; BGB IC20 combo, at 0.005 µM",-28.8%
same,inhibition,"[3]; BGB IC40 combo, at 0.005 µM",-23.8%
same,inhibition,"[3]; BGB IC40 combo, at 0.05 µM",-8.66%
same,inhibition,[3]; at 0.5 µM,-19.7% (inactive)
same,inhibition,"[3]; cisplatin combo, at 0.05 µM",-8.66%
same,inhibition,"[3]; cisplatin combo, at 0.5 µM",-33.7%
same,inhibition,"[3]; cisplatin combo, at 5 µM",-21.2%
same,inhibition,"[3]; measured here: 5 uM single agent, at 5 µM",-0.147%
same,inhibition,[4]; at 0.5 µM,-48.5% (inactive)
same,inhibition,[4]; [16],12.7%
same,inhibition,[4]; [19],-42.8%
same,inhibition,[4]; [20],-46.1%
same,inhibition,[5]; at 0.5 µM,-26% (inactive)
same,inhibition,"[5]; measured here: with BGB IC20, at 0.5 µM",-48%
same,inhibition,"[5]; measured here: with BGB IC20, at 5 µM",-29.8%
same,inhibition,"[5]; measured here: with cisplatin IC20, at 0.5 µM",-19.3%
same,inhibition,"[5]; measured here: with cisplatin IC20, at 5 µM",6.84%
same,inhibition,"[5]; single agent, at 5 µM",-28%
same,inhibition,[6]; at 0.5 µM,-91.2% (inactive)
same,inhibition,"[6]; measured here: combination with BGB at IC20, at 0.5 µM",-80.8%
same,inhibition,"[6]; measured here: combination with cisplatin at IC20, at 0.5 µM",-109%
same,inhibition,[7]; at 0.5 µM,-13% (inactive)
same,inhibition,"[7]; measured here: combo with BGB at IC20, at 0.5 µM",-1.23%
same,inhibition,"[7]; measured here: combo with cisplatin at IC20, at 0.5 µM",-23%
same,inhibition,[8]; at 0.5 µM,-15.7% (inactive)
same,inhibition,"[8]; measured here: inhibition with BGB combination, at 0.05 µM",-24.2%
same,inhibition,"[8]; measured here: inhibition with cisplatin combination, at 0.05 µM",3.36%
same,inhibition,[9]; at 0.5 µM,-15.7% (inactive)
same,inhibition,[9]; [19],-6.9%
same,inhibition,[9]; [20],-12.4%
same,inhibition,[10]; at 0.5 µM,-20.6% (inactive)
same,inhibition,"[10]; measured here: BGB combination, at 0.5 µM",-19.7%
same,inhibition,"[10]; measured here: BGB combination, at 5 µM",-36%
same,inhibition,"[10]; measured here: cisplatin combination, at 0.5 µM",-33%
same,inhibition,"[10]; measured here: cisplatin combination, at 5 µM",-12.1%
same,inhibition,"[11]; BGB combination, concentration series, at 5 µM",-4.42%
same,inhibition,[11]; at 0.5 µM,-14.9% (inactive)
same,inhibition,"[11]; cisplatin combination, concentration series, at 5 µM",-10.4%
same,inhibition,[12]; at 0.5 µM,0.12% (inactive)
same,inhibition,"[12]; measured here: combo with BGB IC20, at 0.5 µM",-4.93%
same,inhibition,"[12]; measured here: combo with cisplatin IC20, at 0.5 µM",-9.68%
same,inhibition,[13]; at 0.5 µM,-10.9% (inactive)
same,inhibition,"[13]; cisplatin combination, at 0.5 µM",-13.8%
same,inhibition,"[13]; cisplatin combination, at 5 µM",-45.9%
same,inhibition,"[13]; measured here: BGB IC40 combination 0.05 uM, at 0.05 µM",2.43%
same,inhibition,"[13]; single agent, at 5 µM",-13.6%
same,inhibition,[14]; at 0.5 µM,-21% (inactive)
same,inhibition,"[14]; cisplatin combo, at 5 µM",-46.1%
same,inhibition,"[14]; measured here: BGB IC40 combination, at 0.05 µM",-10.6%
same,inhibition,[14]; [19],-54.1%
same,inhibition,"[14]; single agent, at 5 µM",-29.2%
same,inhibition,[15]; at 0.5 µM,-60.7% (inactive)
same,inhibition,[15]; [17],-51%
same,inhibition,[15]; [18],-65.5%
same,inhibition,"[15]; single agent, at 0.05 µM",-3.94%
same,inhibition,"[15]; single agent, at 5 µM",-64.9%
